This is an account of results in PubChem BioAssay AID624136 (Broad Institute, 2012).

SMILES strings stand for the structures. About 75 (0.4%) of roughly 17,000 compounds were called active.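 Rule for the calls: active = compounds whose four printed spots each glow above background more than chance allows, each with a p-value under 7%; inactive = the rest.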 The full list was thinned out, with actives kept by preference.

The test system of this assay is mutant tumor protein p53 (GST-tagged), Homo sapiens. Briefly: small molecules binding GST-tagged mutant p53 – biochemical, small molecule microarray, anti-GST fluorescence, primary screen (AID 624136).
In the case of `C[C@@H]1CCCCO[C@H](CN(C)Cc2ccccc2)[C@@H](C)CN([C@H](C)CO)C(=O)c2cc(NS(=O)(=O)c3ccc(Cl)cc3)ccc2O1`, the compound was called inactive.

`C[C@@H]1CN([C@@H](C)CO)C(=O)Cc2cc(NC(=O)Nc3ccc4c(c3)OCO4)ccc2O[C@@H]1CN(C)C(=O)Nc1ccc2c(c1)OCO2`: the result was inactive.

Take `C[C@@H]1CN([C@@H](C)CO)C(=O)c2cc(NC(=O)Nc3ccc4c(c3)OCO4)ccc2O[C@@H](C)CCCCO[C@@H]1CN(C)Cc1ccccc1`: the result was active.

Turning to `COC(=O)c1c(C)n(CCNc2ccc([N+](=O)[O-])cc2)c2ccc(O)cc12`, the result was inactive.

For the compound `C[C@@H]1CCCCO[C@H](CN(C)Cc2ccccc2)[C@@H](C)CN([C@H](C)CO)C(=O)c2cc(NS(C)(=O)=O)ccc2O1`, the compound was classed as inactive.

For `COc1ccc(C#Cc2ccc3c(c2)[C@]2(C(=O)N3)[C@H](c3ccccc3OCCO)N3[C@H](c4ccccc4)[C@H](c4ccccc4)OC(=O)[C@H]3[C@@H]2C(=O)N2CCCCCCC2)cc1`, the compound was classed as active.

Take `COc1cc(C2OC(c3cc(OC)c(OC)c(OC)c3)C(C)C2C)cc(OC)c1OC` (stereo unspecified): the outcome was inactive.

For `CC(C)NC(=O)N(C)C[C@@H]1Oc2ccc(NC(=O)C3CC3)cc2C(=O)N([C@@H](C)CO)C[C@H]1C`, the compound was classed as inactive.

As to `COC(=O)C(CC#Cc1ccc2c(c1)[C@]1(C(=O)N2)[C@H](c2ccccc2OCCO)N2[C@H](c3ccccc3)[C@H](c3ccccc3)OC(=O)[C@H]2[C@@H]1C(N)=O)C(=O)OC`, the result was inactive.

For the compound `Cn1nnnc1SCC(=O)Nc1cccc(NC(=O)C23CC4CC(CC(C4)C2)C3)c1`, the call was inactive.

In the case of `C[C@@H]1CN([C@@H](C)CO)C(=O)c2cccc(NS(=O)(=O)c3cn(C)cn3)c2O[C@H]1CN(C)Cc1ccc(Cl)c(Cl)c1`, the compound was called inactive.

For `C[C@@H]1CCCCO[C@H](CN(C)C(=O)NC2CCCCC2)[C@H](C)CN([C@@H](C)CO)C(=O)c2cc(NC(=O)C3CCCCC3)ccc2O1`, the result was inactive.

Regarding `CCC(=O)Nc1cccc(NC(=O)COc2ccc(Br)cc2)c1`, the compound was classed as inactive.

Take `C[C@H](CO)N1C[C@H](C)[C@H](CN(C)C)Oc2c(NC(=O)C3CCOCC3)cccc2C1=O`: the compound was classed as inactive.

As to `C[C@@H]1CCCCO[C@H](CN(C)C(=O)Nc2ccccc2)[C@H](C)CN([C@H](C)CO)C(=O)c2cc(N(C)C)ccc2O1`, the outcome was inactive.

Turning to `C[C@H](CO)N1C[C@H](C)[C@@H](CN(C)CC2CCCCC2)Oc2ccc(NC(=O)Cn3cnnn3)cc2CC1=O`, the call was inactive.

For the compound `O=C(CCc1nc(-c2ccccc2Cl)no1)Nc1ccccc1[N+](=O)[O-]`, the result was inactive.

As for `Cc1ccc(-c2cn3c4c(sc3n2)CCCC4)cc1`, the compound was called inactive.

Consider `COc1cc([C@H](Cc2ccccc2)NC(C)=O)oc(=O)c1`, for which the call was inactive.

Turning to `C[C@@H]1CN([C@@H](C)CO)C(=O)Cc2cc(NC(=O)Nc3ccc(F)cc3)ccc2O[C@@H]1CN(C)C(=O)NC1CCCCC1`, the result was inactive.

Turning to `COc1cc(C(C)=O)ccc1OCC(O)Cn1nc(C)cc1C` (stereo unspecified), the outcome was inactive.

Regarding `Cc1noc(C)c1NC(=O)N(C)C[C@H]1Oc2ccc(N(C)C)cc2CC(=O)N([C@H](C)CO)C[C@H]1C`, the call was inactive.

Regarding `C[C@H](CO)N1C[C@H](C)[C@H](CN(C)C(=O)Nc2ccc3c(c2)OCO3)Oc2ncc(Br)cc2C1=O`, the compound was called inactive.

Consider `C[C@H](CO)N1C[C@H](C)[C@H](CN(C)C)Oc2ncc(C#Cc3ccc(F)cc3)cc2C1=O`, for which the result was inactive.

Consider `Cc1noc(C)c1S(=O)(=O)Nc1ccc2c(c1)CC(=O)N([C@@H](C)CO)C[C@@H](C)[C@H](CN(C)C)O2`, for which the compound was classed as inactive.

`C[C@H]1CN([C@@H](C)CO)C(=O)Cc2cc(NC(=O)Nc3ccc4c(c3)OCO4)ccc2O[C@H]1CN(C)CC1CC1`: the result was inactive.

Consider `CC(C)NC(=O)Nc1ccc2c(c1)C(=O)N([C@H](C)CO)C[C@@H](C)[C@@H](CN(C)S(=O)(=O)c1cccs1)OCCCC[C@@H](C)O2`, for which the compound was classed as inactive.

Turning to `COc1ccc(NC(=O)Nc2cccc3c2O[C@@H](CN(C)S(=O)(=O)c2cn(C)cn2)[C@H](C)CN([C@@H](C)CO)C3=O)cc1`, the compound was classed as inactive.

For `C[C@@H]1CN([C@H](C)CO)C(=O)Cc2cc(NC(=O)C3CC3)ccc2O[C@H]1CN(C)Cc1ccc(Cl)c(Cl)c1`, the outcome was active.

As to `COC(=O)C1(Cc2ccc(O)c(CC3OC3(C)C)c2)OC(=O)C(=O)C1c1ccc(O)cc1` (stereo unspecified), the outcome was inactive.

With `C[C@@H]1CN([C@@H](C)CO)C(=O)c2cc(N(C)C)ccc2O[C@@H](C)CCCCO[C@H]1CN(C)Cc1ccncc1`, the outcome was inactive.

For the compound `C[C@@H]1CC[C@]2(C)[C@H](CC[C@@H](O)[C@]2(C)O)[C@@]1(C)CC(=O)c1ccoc1`, the result was inactive.

As to `Cc1noc(C)c1S(=O)(=O)Nc1ccc2c(c1)C(=O)N([C@@H](C)CO)C[C@@H](C)[C@@H](CN(C)Cc1ccccc1)OCCCC[C@H](C)O2`, the compound was called inactive.

On to `C[C@@H]1CCCCO[C@H](CN(C)S(=O)(=O)c2ccccc2)[C@H](C)CN([C@@H](C)CO)C(=O)c2cc(N(C)C)ccc2O1`, for which the compound was classed as inactive.

For the compound `C=C1C[C@@H]2COC(=O)[C@]2(Cc2ccc3ccccc3c2)C1`, the compound was classed as inactive.

Take `CC(Sc1nnc(N)s1)C(=O)Nc1cccc(Cl)c1` (stereo unspecified): the call was inactive.

As to `CO[C@H]1C(=O)c2c(O)c(CC=C(C)C)c(O)c(CC=C(C)C)c2O[C@@H]1c1ccc(O)cc1`, the call was inactive.

Take `C[C@H](CO)N1C[C@H](C)[C@@H](CN(C)Cc2ccc(C(=O)O)cc2)Oc2ccc(NC(=O)Cn3cnnn3)cc2CC1=O`: the call was inactive.

`C[C@@H]1CN([C@@H](C)CO)C(=O)c2cccc(NC(=O)Nc3ccc(C(F)(F)F)cc3)c2O[C@@H]1CN(C)S(=O)(=O)c1cccs1`: the result was inactive.

Consider `C[C@H](CO)N1C[C@H](C)[C@@H](CN(C)CC2CC2)Oc2ccc(NS(=O)(=O)c3cn(C)cn3)cc2CC1=O`, for which the result was inactive.

For `COc1ccc(CN(C)C[C@H]2Oc3c(NS(=O)(=O)c4ccc(Cl)cc4)cccc3C(=O)N([C@H](C)CO)C[C@@H]2C)cc1`, the result was inactive.

Turning to `C[C@H](CO)N1C[C@H](C)[C@H](CN(C)C)Oc2ccc(NC(=O)Cc3ccccc3)cc2CC1=O`, the outcome was inactive.

As for `COc1ccc(S(=O)(=O)Nc2ccc3c(c2)CC(=O)N([C@H](C)CO)C[C@H](C)[C@@H](CN(C)C)O3)cc1`, the compound was called inactive.

For the compound `CC(=O)CC(=O)N1C(=O)N(C)[C@@]2(C)Oc3ccccc3[C@@H]1[C@H]2COC(=O)c1ccccc1`, the outcome was inactive.

Regarding `C[C@@H]1CN([C@H](C)CO)C(=O)c2cc(NC(=O)NC3CCCCC3)ccc2O[C@H]1CN(C)C(=O)Nc1ccccc1`, the compound was classed as inactive.

Turning to `CC(C)NC(=O)N(C)C[C@H]1OCCCC[C@H](C)Oc2ccc(NC(=O)Nc3ccc(C(F)(F)F)cc3)cc2C(=O)N([C@H](C)CO)C[C@@H]1C`, the compound was classed as inactive.

For the compound `C[C@H](CO)N1C[C@H](C)[C@H](CN(C)C(=O)Nc2ccc(C(F)(F)F)cc2)Oc2ccc(NS(C)(=O)=O)cc2CC1=O`, the result was inactive.

On to `O=c1cc(CSc2nnnn2-c2ccccc2)[nH]c(=S)[nH]1`, for which the call was inactive.

With `Cc1noc(C)c1NC(=O)N(C)C[C@@H]1Oc2ccc(NC(=O)CCN3CCOCC3)cc2CC(=O)N([C@H](C)CO)C[C@@H]1C`, the compound was classed as inactive.

Turning to `CCC(=O)O[C@]1(C(=O)CCl)[C@@H](C)CC2C3CCC4=CC(=O)C=C[C@]4(C)[C@@]3(F)[C@@H](O)C[C@@]21C` (stereo partly specified), the result was inactive.

For `Cc1noc(C)c1NC(=O)Nc1ccc2c(c1)CC(=O)N([C@H](C)CO)C[C@@H](C)[C@@H](CN(C)Cc1ccncc1)O2`, the outcome was inactive.

As to `Cc1noc(C)c1NC(=O)N(C)C[C@H]1OCc2cn(nn2)CCCC(=O)N([C@@H](C)CO)C[C@H]1C`, the outcome was inactive.

For the compound `CCO/C([O-])=N\c1c[n+](N2CCOCC2)no1`, the compound was classed as inactive.

With `C[C@H]1CN([C@@H](C)CO)C(=O)Cc2cc(NS(C)(=O)=O)ccc2O[C@@H]1CN(C)CC1CC1`, the outcome was inactive.

As to `Cc1cc(C)cc(N2C(=O)CSC2c2cccc([N+](=O)[O-])c2)c1` (stereo unspecified), the compound was classed as inactive.

For the compound `OCCNc1nc(Nc2ccc(Cl)cc2)nc(N2CCCCC2)n1`, the compound was called inactive.

Turning to `CCN1CCN(S(=O)(=O)c2cc(OCC(N)=O)c(C)cc2Cl)CC1`, the result was inactive.

Take `C[C@@H]1CN([C@@H](C)CO)C(=O)Cc2cc(NS(C)(=O)=O)ccc2O[C@@H]1CN(C)Cc1ccc2c(c1)OCO2`: the compound was called inactive.

In the case of `COc1ccc(C#Cc2ccc3c(c2)[C@]2(C(=O)N3)[C@H](C(=O)N3CCCCCCC3)[C@H]3C(=O)O[C@H](c4ccccc4)[C@H](c4ccccc4)N3[C@@H]2c2ccc(O)cc2)cc1`, the compound was classed as inactive.

On to `C[C@@H]1CCCCO[C@@H](CN(C)S(=O)(=O)c2ccccc2)[C@H](C)CN([C@H](C)CO)C(=O)c2cc(NC(=O)CCC(F)(F)F)ccc2O1`, for which the outcome was inactive.

For `O=C1O[C@@H](c2ccccc2)[C@@H](c2ccccc2)N2[C@@H](c3ccccc3OCCO)[C@]3(C(=O)Nc4ccccc43)[C@@H](C(=O)N3CCCCCCC3)[C@H]12`, the compound was classed as active.

With `C[C@H](CO)N1C[C@H](C)[C@H](CN(C)C(=O)Nc2ccccc2)Oc2ccc(NC(=O)C3CC3)cc2CC1=O`, the result was inactive.

With `C=CC(C)(O)CCC1(C)C2=C(C(OC(C)=O)C(OC(C)=O)C1C)C(C)(C)CCC2` (stereo unspecified), the compound was called inactive.

As for `COC(=O)C1=CO[C@@H](O[C@@H]2O[C@H](CO)[C@@H](O)[C@H](O)[C@H]2O)[C@@H]2[C@@](C)(O)[C@@H](OC(=O)/C=C/c3ccc(OC)c(OC)c3)C[C@]12O`, the compound was classed as inactive.

As to `COc1ccc(S(=O)(=O)N(C)C[C@H]2OCCCC[C@@H](C)Oc3ccc(NC(=O)CCC(F)(F)F)cc3C(=O)N([C@@H](C)CO)C[C@H]2C)cc1`, the result was inactive.

As for `COc1ccc(-c2cc(C(=O)N3CCCC3C(=O)O)c(C)o2)cc1OC` (stereo unspecified), the result was inactive.

With `C[C@H](CO)N1C[C@H](C)[C@@H](CN(C)Cc2ccc(Cl)c(Cl)c2)Oc2c(NC(=O)C3CCCCC3)cccc2C1=O`, the outcome was inactive.

In the case of `C[C@@H]1CN([C@H](C)CO)C(=O)c2cccc(NS(=O)(=O)c3ccc(Cl)cc3)c2O[C@@H]1CN(C)CC1CC1`, the outcome was inactive.

Regarding `COc1ccc(CN(C)C[C@@H]2Oc3ccc(NC(=O)Nc4ccc(OC)cc4)cc3CC(=O)N([C@H](C)CO)C[C@H]2C)cc1`, the outcome was inactive.

In the case of `O=C(C1=C[C@H](C2CC2)C[C@H](OCc2ccc(CO)cc2)O1)N1CCN(Cc2ccccc2)CC1`, the result was inactive.

In the case of `C[C@H](CO)N1C[C@H](C)[C@H](CN(C)Cc2ccncc2)Oc2ccc(NC(=O)Cc3cn(C)c4ccccc34)cc2CC1=O`, the call was inactive.
